Screening results from PubChem BioAssay.
Only some compounds are listed: those with a hit (about 4.8% of all), similar ones and a draw of the others.
tim10-1 inh – growth inhibitors of tim10-1 mutant yeast; AID 463190; 330,000 tested, 2.2% active; inhibition, % at 20 µM; S. cerevisiae tim10-1 ts strain growth, BacTiter-Glo, 24 h;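 active means inhibition of at least 40%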;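 further: mutant grown at 25 °C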
tim23-1 inh – tim23-1 yeast growth inhibition | S. cerevisiae tim23-1 growth, BacTiter-Glo luminescence, 24 h | inhibition, % at 20 µM | 330,000 tested, 1.3% active | AID 463212;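 active means growth inhibition of the mutant yeast at or above 50%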;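 further: temperature-sensitive mutant grown at 25 °C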
TIM10 inh – TIM10 yeast growth inhibition. inhibition, % at 10 µM. 330,000 tested, 1.4% active. S. cerevisiae TIM10 strain growth, BacTiter-Glo luminescence, 24 h;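 active means inhibition of 40% or more at the single tested concentration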;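 further: wild-type TIM10 isogenic control strain grown at permissive 25 °C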
NALP1 yeast inh – NALP1 inhibition; S. cerevisiae NALP1/ASC/caspase-1 growth, X-gal OD620, 72 h; inhibition, % at 10 µM; 280,000 tested, 0.61% active; AID 2071; in the data active means inhibition mostly above about 24%, no sharp cut-off; inactive means mostly below about 32%
PfHsp90 yeast 2 – reduces growth (ATP signal) of yeast expressing P. falciparum Hsp90; S. cerevisiae expressing PfHsp90, BacTiter-Glo ATP, 48 h; yeast lacking PDR1 and PDR3 efflux regulators; inhibition, % at 9.4 µM; 310,000 tested, 0.32% active; AID 504621;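 active means every replicate shows inhibition above about 80%, whatever the replicate mean, limit read from the data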
SKKanGAS inh – inhibitors of SKKanGAS S. pyogenes growth in kanamycin (SK-promoter or general growth effect). BacTiter-Glo, 6 h. inhibition, % at 7.5 µM. 300,000 tested, 1.3% active;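 active means mean replicate score, as percent of positive control median, at least 50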;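 further: strain carries kanamycin resistance gene driven by streptokinase promoter and grows in 40 µg/ml kanamycin; loss of luminescence reflects streptokinase promoter inhibition or plain growth inhibition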
Numbers stand for hits.

O=C(/C=C/c1c[nH]c2ccccc12)c1c(O)n(CCc2ccccc2)c(=O)[nH]c1=O was read as tim10-1 inh inactive, tim23-1 inh inactive, TIM10 inh inactive, NALP1 yeast inh inactive, PfHsp90 yeast 2 inactive and SKKanGAS inh 85.
COCCNC(=O)N1[C@H]2CC[C@@H]1C(C(=O)OC)=C(c1ccc(OC)c(OC)c1)C2 was read as tim10-1 inh inactive, tim23-1 inh inactive, TIM10 inh inactive and PfHsp90 yeast 2 inactive.
For COc1ccc2nc(NC3=NCCN3)sc2c1 the results were tim10-1 inh inactive, tim23-1 inh inactive, TIM10 inh inactive, NALP1 yeast inh 93, PfHsp90 yeast 2 inactive and SKKanGAS inh inactive.
`COC(=O)C1=C(c2ccc(S(C)(=O)=O)cc2)C[C@@H]2CC[C@H]1N2C(=O)N1CCOCC1` gave tim10-1 inh inactive, tim23-1 inh inactive, TIM10 inh inactive, PfHsp90 yeast 2 inactive and SKKanGAS inh inactive.
Screening COc1cc(C=C2C(=O)NC(=O)NC2=O)ccc1OS(=O)(=O)c1ccccc1[N+](=O)[O-] returned tim10-1 inh inactive, tim23-1 inh inactive, TIM10 inh inactive, NALP1 yeast inh inactive, PfHsp90 yeast 2 inactive and SKKanGAS inh inactive.
Screening COC[C@H]1OC(=O)c2coc3c2[C@@]1(C)C1=C(C3=O)[C@@H]2CCC(=O)[C@@]2(C)C[C@H]1OC(C)=O returned PfHsp90 yeast 2 106.
CCCCC/C=C\C/C=C\C/C=C\C/C=C\CCCC(=O)Nc1ccc(O)cc1 was read as NALP1 yeast inh inactive and SKKanGAS inh 107.
`CCOC(=O)C1(CCc2ccccc2)CCN(Cc2csc(C(C)=O)c2)CC1` gave tim10-1 inh inactive, tim23-1 inh inactive, TIM10 inh inactive, NALP1 yeast inh 27, PfHsp90 yeast 2 inactive and SKKanGAS inh inactive.
c1ccc2sc(NC3=NCCN3)nc2c1 was read as tim10-1 inh inactive, tim23-1 inh inactive, TIM10 inh inactive, NALP1 yeast inh 104, PfHsp90 yeast 2 inactive and SKKanGAS inh inactive.
Screening COc1ccc(S(=O)(=O)N2CCOCC2)cc1NC(=O)COC(=O)Cc1ccccc1 returned tim10-1 inh inactive, tim23-1 inh inactive, TIM10 inh inactive and PfHsp90 yeast 2 inactive.
`COC(=O)C1=C(C(=O)OC)SC2(S1)C(C(=O)OC)=C(C(=O)OC)Sc1c2ssc1=O` gave PfHsp90 yeast 2 117.
O=c1oc2ccccc2c(O)c1C(c1ccc([N+](=O)[O-])cc1)c1c(O)c2ccccc2oc1=O was read as NALP1 yeast inh inactive, PfHsp90 yeast 2 inactive and SKKanGAS inh 62.
`CC[C@H](C)/C=C(C)/C=C/C1=CC2=C(Cl)C(=O)[C@@](C)(OC(C)=O)C(=O)C2=CO1` gave tim10-1 inh inactive, tim23-1 inh inactive, TIM10 inh inactive, PfHsp90 yeast 2 106 and SKKanGAS inh inactive.
For Cc1cccc(OCC(=O)N2CCN(Cc3cccnc3)CC2)c1 the results were tim10-1 inh inactive, tim23-1 inh inactive, TIM10 inh inactive, NALP1 yeast inh inactive, PfHsp90 yeast 2 inactive and SKKanGAS inh inactive.
For COCCNC(=O)c1c(NC(=O)c2ccc(Br)o2)n(Cc2ccccc2)c2nc3ccccc3nc12 the results were tim10-1 inh inactive, tim23-1 inh inactive, TIM10 inh inactive, NALP1 yeast inh inactive, PfHsp90 yeast 2 inactive and SKKanGAS inh 61.
`Cc1nc2ccccc2c(=O)n1-c1ccccn1` gave tim10-1 inh inactive, tim23-1 inh inactive, TIM10 inh inactive, NALP1 yeast inh inactive, PfHsp90 yeast 2 inactive and SKKanGAS inh inactive.
Oc1ccc(O)c2c1C1(Cl)C(Cl)=C(Cl)C2(Cl)C1(Cl)Cl was read as PfHsp90 yeast 2 106.6.
Screening C[N+](C)(C)CCc1ccc(O)cc1 returned tim10-1 inh inactive, tim23-1 inh inactive, TIM10 inh inactive, NALP1 yeast inh inactive, PfHsp90 yeast 2 inactive and SKKanGAS inh inactive.
Screening Cc1ccc(OP(=O)(Nc2cccc(C)c2)Oc2ccc(C)cc2)cc1 returned tim10-1 inh inactive, tim23-1 inh inactive, TIM10 inh inactive, NALP1 yeast inh inactive, PfHsp90 yeast 2 inactive and SKKanGAS inh 76.
CCN1C(=O)C(=Cc2ccc(N3CCOCC3)o2)C(=O)N(CC)C1=S was read as tim10-1 inh inactive, tim23-1 inh inactive, TIM10 inh inactive, NALP1 yeast inh inactive, PfHsp90 yeast 2 inactive and SKKanGAS inh inactive.
For COc1ccc(CCNCc2ccncc2)cc1 the results were tim10-1 inh inactive, tim23-1 inh inactive, TIM10 inh inactive, NALP1 yeast inh inactive, PfHsp90 yeast 2 inactive and SKKanGAS inh inactive.
